Results: PubChem BioAssay (NCI)
The panel holds about 79,000 compounds, 15% with a hit somewhere; the sample as a whole holds those more often. Calls of active or inactive are those of the source. No stated cut-off is given here; in the data, active means growth inhibition above about 70%; inactive means the rest.

Assays:
[1] = NCI Yeast Anticancer Drug Screen. Data for the rad52 strain (AID 147);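 further: 0% = growth of vehicle-treated control cultures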; details: S. cerevisiae rad52 mutant growth inhibition, stronger effect = higher value
Summary of the method: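 Compounds are applied to a genetically defined yeast strain lacking normal DNA damage repair, and inhibition of growth is expressed relative to cultures given vehicle only.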

[2] = NCI Yeast Anticancer Drug Screen. Data for the wt1 strain (AID 149);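 further: 0% = growth of vehicle-treated wt1 cultures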; details: S. cerevisiae wt1 strain (SPY 50644) growth inhibition, stronger effect = higher value
Summary of the method: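 wt1 strain grown with compound or vehicle; inhibition taken from the growth difference.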

[3] = NCI Yeast Anticancer Drug Screen. Data for the rad50EPP+ strain (AID 151);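 further: 0% = growth of vehicle-treated control cultures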; details: S. cerevisiae rad50 mutant strain, stronger effect = higher value
Summary of the method: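 Compounds were applied to the rad50EPP+ yeast strain, which bears a defined DNA repair alteration, and growth inhibition was determined relative to vehicle-treated cultures.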

[4] = NCI Yeast Anticancer Drug Screen. Data for the mgt1 strain (AID 153); details: S. cerevisiae mgt1 mutant growth inhibition, stronger effect = higher value
Summary of the method: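 Strain: mgt1 yeast, one of a set carrying defined DNA damage repair or cell cycle control alterations. Compound-treated growth compared with vehicle.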

[5] = NCI Yeast Anticancer Drug Screen. Data for the rad50 strain (AID 155);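 further: 0% = growth of vehicle-only cultures of the same strain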; details: S. cerevisiae rad50 strain growth inhibition, stronger effect = higher value
Summary of the method: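 DNA repair mutant yeast, compound exposure, growth read-out; inhibition is taken relative to vehicle.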

[6] = NCI Yeast Anticancer Drug Screen. Data for the mec2-1 strain (AID 157); details: S. cerevisiae mec2-1 strain, stronger effect = higher value
Summary of the method: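 Strain: mec2-1 (DNA repair/cell cycle alteration). Compound exposure, then growth measured; inhibition expressed relative to vehicle.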

[7] = NCI Yeast Anticancer Drug Screen. Data for the rad14 strain (AID 159);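 further: 0% = growth of vehicle-treated control cultures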; details: S. cerevisiae rad14 strain growth inhibition, stronger effect = higher value
Summary of the method: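 DNA repair-defective yeast, compound-exposed; % growth inhibition derived by comparison with vehicle-treated controls.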

[8] = NCI Yeast Anticancer Drug Screen. Data for the sgs1 mgt1 strain (AID 161);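 further: 0% = growth of cultures given vehicle only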; details: S. cerevisiae sgs1 mgt1 strain, stronger effect = higher value
Summary of the method: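 Test agents were incubated with a DNA-repair-mutant yeast strain. Growth was then read and compared against vehicle-treated controls.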

[9] = NCI Yeast Anticancer Drug Screen. Data for the CLN2oe strain (AID 163);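 further: 0% = growth of vehicle-only control cultures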; details: S. cerevisiae CLN2oe strain, stronger effect = higher value
Summary of the method: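 Growth of a genetically modified yeast strain is measured after compound exposure and compared with cultures given vehicle alone.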

[10] = NCI Yeast Anticancer Drug Screen. Data for the cln2 rad14 strain (AID 165);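 further: 0% = growth equal to vehicle treated cultures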; details: S. cerevisiae cln2 rad14 strain, stronger effect = higher value
Summary of the method: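 Compounds are applied to the cln2 rad14 yeast strain, and growth is then compared with that of vehicle-treated cultures to give inhibition.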

[11] = NCI Yeast Anticancer Drug Screen. Data for the bub3 strain (AID 167); details: S. cerevisiae bub3 mutant strain, stronger effect = higher value
Summary of the method: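 In this screen, a yeast mutant lacking normal mitotic checkpoint function is challenged with compound. Relative growth versus vehicle gives the inhibition value.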

[12] = NCI Yeast Anticancer Drug Screen. Data for the wt2 strain (AID 169);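 further: 0% = growth of vehicle-treated yeast cultures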; details: S. cerevisiae wt2 strain growth inhibition, stronger effect = higher value
Summary of the method: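 This strain belongs to a panel of yeast strains with defined genetic alterations in DNA damage repair or cell cycle control. Compounds are applied, and growth inhibition is measured against vehicle-treated cultures.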

[13] = NCI Yeast Anticancer Drug Screen. Data for the sgs1 strain (AID 173);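 further: 0% = growth of vehicle-only control cultures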; details: S. cerevisiae sgs1 mutant, stronger effect = higher value
Summary of the method: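 Growth of a yeast strain bearing a defined genetic alteration is measured after compound treatment. Inhibition is expressed relative to vehicle-only controls.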

[14] = NCI Yeast Anticancer Drug Screen. Data for the mlh1 rad18 strain (AID 175); details: S. cerevisiae mlh1 rad18 strain growth inhibition, stronger effect = higher value
Summary of the method: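 Read-out is yeast growth inhibition, calculated against vehicle-only controls. The compound was applied to a strain engineered with DNA damage repair alterations.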

[15] = NCI Yeast Anticancer Drug Screen. Data for the rad18 strain (AID 177); details: S. cerevisiae rad18 mutant growth inhibition, stronger effect = higher value
Summary of the method: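 Growth of the mutant yeast strain after compound exposure, normalised to vehicle-only cultures.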

[16] = at 5.0 µM (retest, dose inferred, filed as 0.5)
[17] = at 50.0 µM (retest, dose inferred, filed as 5.0)

Measured: growth inhibition

O=[N+]([O-])c1cn[n+]([O-])c2ccccc12
active: [1]; at 11.0 µM 90% | [1]; at 33.0 µM 97% | [1]; at 100.0 µM 99% | [2]; at 33.0 µM 93% | [2]; at 100.0 µM 99% | [3]; at 3.7 µM 90% | [3]; at 11.0 µM 96% | [3]; at 33.0 µM 99% | [3]; at 100.0 µM 100% | [4]; at 33.0 µM 99% | [4]; at 100.0 µM 99% | [5]; at 11.0 µM 85% | [5]; at 33.0 µM 97% | [5]; [17] 97% | [5]; at 50.0 µM 89.3% | [5]; at 100.0 µM 99% | [6]; at 33.0 µM 97% | [6]; [17] 99% | [6]; at 50.0 µM 91.8% | [6]; at 100.0 µM 99% | [7]; at 11.0 µM 91% | [7]; at 33.0 µM 99% | [7]; at 100.0 µM 99% | [8]; [17] 99% | [8]; at 50.0 µM 90.3% | [9]; at 33.0 µM 84% | [9]; at 100.0 µM 99% | [10]; [17] 98% | [10]; at 50.0 µM 92% | [11]; at 33.0 µM 99% | [11]; [17] 99% | [11]; at 50.0 µM 89.5% | [11]; at 100.0 µM 99% | [12]; at 11.0 µM 75% | [12]; at 33.0 µM 100% | [12]; at 100.0 µM 99% | [13]; at 3.7 µM 71% | [13]; at 11.0 µM 84% | [13]; at 33.0 µM 98% | [13]; at 100.0 µM 98% | [14]; [17] 97% | [14]; at 50.0 µM 92% | [15]; at 1.2 µM 92% | [15]; at 3.7 µM 93% | [15]; at 11.0 µM 95% | [15]; at 33.0 µM 98% | [15]; at 100.0 µM 99%
inactive: [1]; at 1.2 µM 33% | [1]; at 3.7 µM 59% | [2]; at 1.2 µM 0% | [2]; at 3.7 µM 16% | [2]; at 11.0 µM 34% | [3]; at 1.2 µM 61% | [4]; at 1.2 µM 10% | [4]; at 3.7 µM -5% | [4]; at 11.0 µM 33% | [5]; at 1.2 µM 14% | [5]; at 3.7 µM 58% | [5]; [16] 25% | [6]; at 1.2 µM 17% | [6]; at 3.7 µM 10% | [6]; [16] -31% | [6]; at 11.0 µM 52% | [7]; at 1.2 µM 21% | [7]; at 3.7 µM 43% | [8]; [16] 38% | [9]; at 1.2 µM 0% | [9]; at 3.7 µM 11% | [9]; at 11.0 µM 14% | [10]; [16] 7% | [11]; at 1.2 µM -1% | [11]; at 3.7 µM -12% | [11]; [16] -28% | [11]; at 11.0 µM 0% | [12]; at 1.2 µM -18% | [12]; at 3.7 µM 5% | [13]; at 1.2 µM 40% | [14]; [16] 38%

CC(C)OP(=O)(OC(C)C)C(=NCCO)NNc1ccc([N+](=O)[O-])cc1
inactive: [1]; at 1.2 µM 8% | [1]; at 3.7 µM 3% | [1]; at 11.0 µM 14% | [1]; at 33.0 µM 31% | [2]; at 1.2 µM -6% | [2]; at 3.7 µM 1% | [2]; at 11.0 µM 6% | [2]; at 33.0 µM 7% | [2]; at 100.0 µM 29% | [3]; at 1.2 µM -2% | [3]; at 3.7 µM 34% | [3]; at 11.0 µM 69% | [4]; at 1.2 µM -34% | [4]; at 3.7 µM -34% | [4]; at 11.0 µM -32% | [4]; at 33.0 µM 0% | [5]; at 1.2 µM -5% | [5]; at 3.7 µM -3% | [5]; [16] 8% | [5]; at 11.0 µM 24% | [5]; at 33.0 µM 59% | [5]; [17] 64% | [6]; at 1.2 µM -23% | [6]; at 3.7 µM -16%
active: [1]; at 100.0 µM 79% | [3]; at 33.0 µM 93% | [3]; at 100.0 µM 94% | [4]; at 100.0 µM 74% | [5]; at 50.0 µM 86% | [5]; at 100.0 µM 91%
